Among all 65,000 compounds or so, about 2,100 (3.2%) showed an effect of 50% or more. The median lay at about -52%. What follows is part of a selection rich in strong results, with near analogues and random picks from the rest.
The molecules below were run on Plasmodium falciparum (assay: Screen against P. falciparum Asexual Blood Stage (ABS), at 5uM). Settings: tested at 5 uM.
Assay type: functional, Dd2

SMILES	INHIBITION [%]
COc1cccc(CNCCc2cc(F)cc3c2OCOC3)c1	19.8
Cn1cc(C[C@H]2[C@H](O)CCN2Cc2ccc(F)cc2)cn1	6.42
CCN1CCN(S(=O)(=O)c2cc(C)c(Cl)cc2C)CC1	19.7
Cc1cnn(CCNCc2csc(-c3ccc(F)cc3)n2)c1	-58
CCNC(=O)[C@@H]1C[C@H](N)CN1c1cc(C(F)(F)F)nc(N2CCCC2)n1	54.7
O=C(NCCNC(=O)c1ccc(Br)cc1)c1ccc(O)cc1	30.3
COCCN(C)Cc1nc(-c2cccc(F)c2F)oc1C	-36.7
CC(=O)N(Cc1ncc(C(C)C)o1)C1CCN(Cc2ccno2)C1 (stereo not drawn)	45.7
CCc1nc(CNc2cc(C)nc(-c3cccnc3)n2)cs1	-19.9
Cc1[nH]/c(=N\C(=O)c2csc(NCC(C)C)n2)sc1C	-31.9
O=C1N(Cc2ccc(F)c(F)c2)CCCC12CCN(C1CCCC1)C2 (stereo not drawn)	68.1
Cc1oc(-c2ccco2)nc1CN1CCCC(Cn2cncn2)C1 (stereo not drawn)	56.4
CCc1ncc(CN2C[C@@H]3C[C@@H](O)CN3C[C@@H]2Cc2ccccc2)cn1	-55
CC(C)OCc1ccc(CNc2cncc(-n3cccn3)n2)cc1	-83.1
O=C1N(Cc2cccc(F)c2)CCC12CCCN(c1ncc(F)cn1)C2 (stereo not drawn)	-95.8
COCCN(C/C=C/c1ccccc1)Cc1nccs1	-7.08
CCC[C@@H]1CN(Cc2cc3c(cc2OC)OCO3)C[C@H]1C(=O)O	-43.7
O=C(NCCc1ccc(F)cc1)C1CN(C(=O)Cn2cncn2)C1	-29.6
O=C(CCCOc1ccccc1F)NCCCC(=O)Nc1cn[nH]c1	-97.2
Cc1ccc(CN2CCn3c(CNS(C)(=O)=O)nnc3C2)s1	-30.1
CN(C)CCC1CCCCN1Cc1cnc(-c2ccccn2)nc1 (stereo not drawn)	38.9
COc1ccccc1-c1ncc(CN2CCCC(CCC(N)=O)C2)s1 (stereo not drawn)	-43.7
CC(Nc1ncnc2c1CCNCC2)c1nc2c(s1)CCCC2 (stereo not drawn)	9.93
COc1ncc(NCc2ccc(Cl)c(Cl)c2)cc1C(N)=O	-14
CCN1CCC(CNCc2cc(OC)ccc2OC)C1 (stereo not drawn)	57.9
Cc1cnc(N2C[C@@H]3[C@@H](C2)OCC(=O)N3CCN(C)C)nc1	-122
COC1CCN(CCNC(=O)NC(C)c2cccc(Cl)c2)CC1 (stereo not drawn)	23.9

SMILES	INHIBITION [%]
Cc1ccc(CN2C[C@@H](C(=O)Nc3cccnc3)C[C@H]3OCC[C@H]32)o1	-35.4
CCCS(=O)(=O)N1CCC2(CC1)CN(C(=O)N(C)C)c1ccccc12	-7.36
CC(c1ccccc1)N1CCC(NC(=O)CCc2ccsc2)CC1 (stereo not drawn)	54.8
Cc1cc2n(n1)CCN(c1nc(N)nc3c1CCNCC3)C2	-75.3
Cn1cc(CN2CCCC23CCN(S(C)(=O)=O)CC3)cn1	-54.3
Clc1ccc2nc(N3CCC(NCCCC4CCOC4)CC3)sc2c1 (stereo not drawn)	66.2
Cc1ccc(CN2CC[C@@H]3OCCN(Cc4ccncc4)[C@H]3CC2)s1	34.9
O=S(=O)(NCCCn1cncn1)c1ccc2c(c1)CCCC2	-159
CN(C)C(=O)N1CCC2(CCCN(CCOc3ccccc3)C2)C1 (stereo not drawn)	40.1
CN(C)C(=O)CN1CCCCC1c1nc(N)ncc1-c1ccccc1 (stereo not drawn)	-40.8
Cc1nn(C)c2c(NC3CCCC3)nc(C3CC3)nc12	-18.7
Cc1ccc(CN(Cc2ccncc2)C2CCN(C)CC2)s1	34.9
CS(=O)(=O)N1CCCC1CS(=O)(=O)c1ccccc1 (stereo not drawn)	-100
CCN(CC)C(=O)c1ccn(COc2cccc(Cl)c2Cl)n1	-133
CCn1ncc2c1CCCC2NCc1cccc2c1OCO2 (stereo not drawn)	-116
COc1ccc(S(=O)(=O)N2C[C@H](OC)[C@]3(CCCO3)C2)cc1	-98.4
CN1CCC(c2cccc(Cc3ccccc3)n2)CC1	3.76
CC(NCc1cccs1)c1ccc(OCc2nccn2C)cc1 (stereo not drawn)	-50.1
CCCS(=O)(=O)NCc1nc(C)cc(N2CCCC2)n1	-76.8
CN(C)c1ccc(CN(CCCn2ccnc2)Cc2c[nH]cn2)cc1	79.8
CN(Cc1ccc2c(c1)OCCO2)Cc1nnnn1-c1ccccc1	-39.1
c1cnc(N2CCCC3(CCN(CC4CCOC4)CC3)C2)nc1 (stereo not drawn)	56.4
Cc1cc(F)ccc1CN1CCCC(O)(CN2CCCC2)C1 (stereo not drawn)	66.7
O=C(N[C@H]1CN(c2nc(CO)cs2)C[C@@H]1C1CC1)C1CCCCC1	-26.4
O=C(C1CCOCC1)N1CCC(OCc2cccnc2)CC1	-110
CN(C)C(=O)CC1CC2(CCN(Cc3ccco3)CC2)c2ccccc21 (stereo not drawn)	24.7
